In all, about 59,000 sequences were measured (the read-out: median about -0.00055, lowest 2% from about -2 on). The entries come from a sample that favours the lowest values as a whole.

The nature of this experiment: Identification of proteins required for the processing of the EWS-FLI1 nascent transcript.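 Further: robust z of luciferase light less the median z of siRNAs with the same seed.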 As to conditions: TC32 Ewing sarcoma NR0B1-luc vs CMV-luc (EWS-FLI1 target promoter against control promoter), 48 h; screened at 20 nM (by protocol). The procedure, abridged: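 Three siRNAs per gene, each in a separate well at 20 nM, were transfected into TC32 cells bearing either reporter construct. Luminescence was measured two days on, and per-gene comparison relied on seed-corrected Z values.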
AAAACGACUCUUCAUACUG against CLRN2 came in with a seed-corrected z-score of -1.29. As to UCUCCGAUGAGAGCUUUGG against GNS, the seed-corrected z-score was -0.354. As for AUGGUCUUGCCAUCUACCG against RABL2A, the figure is -2.05; as for UUAGAGUAAGUAAAUAUCC against RPS18P5, -0.219.

In the case of UAAUUGAGGGAGCAAAGGC against FAM53A, the seed-corrected z-score was -0.541. Under UGUUGUAGAAGGUAAACCC against CLRN3 stands -2.64. Under AUUACUUCGAGACUUGCUG against LCLAT1 stands -0.482; under UAGGAUGGAACAUCAAUCU against WASH5P, -2.88; under UUCGCCUCUUGUGCUAUCG against CFAP221, 0.264. On to UUGCUAAACAGGGCCUUGC against MCRS1, for which the seed-corrected z-score was 1.49.

Sequence AAGGUGUUUCGAGUUAUGC against POLR2J yielded a seed-corrected z-score of -0.205. Under UUGUUGUCAAUGUUAAUCG against SNX29P1 stands -0.677. As for UAAAGUACUGUCGUCAAUG against STOX2, the figure is -2.26; as for AUAGGUACCAGGUAUGAGC against FOXM1, 0.087. As for UUCUUCUCGGCCUGUUUCC against RPL13A, the figure is 0.511. Consider UUGAGUUCCAAGAGGACCC against TPBG, for which the seed-corrected z-score is 0.978. The sequence UCAGUAGGCAUUGGAGCGG against CEBPA came in with a seed-corrected z-score of -0.0618.

As to UCAUGUAUUGCUGGGUGGG against LETMD1, the seed-corrected z-score was -2.04. As for AAAGGUACUCUUGGGCAGG against EEF1G, the figure is -0.242. Under AUACAUGUCAGCUGAGUAG against POU2AF1 stands -0.413; under UAUUAGCACAGUGUAAGGC against PDE10A, -0.276; under UAUUGACCAAGAUCACAUG against FASTKD2, 0.878. As for UCUGGUUCAGCAUGAGCUG against SYT8, the figure is -2.2; as for UGAUGCACCAUCACAGUCU against SUSD6, 0.212. UGACCUGUAGCGUUGCAGC against EFCC1 returned a seed-corrected z-score of -0.581.

The sequence AAUCUUGCAAGGUUACUAC against USP33 came in with a seed-corrected z-score of -1.31. CACGUGGCUAUUGUGGAAC against COX6A2 displayed a seed-corrected z-score of -1.45.

The sequence UUCAUAUAUACUCUGAUUC against C1DP3 had a seed-corrected z-score of 0.587. In the case of UUGUGCACCACGAGAGUAG against RAB40AL, the seed-corrected z-score is -2.28. Under UAUCUUUAAAGUGUAUCUA against FAM230B stands 0.596. As for AACUCAUUCCCUUCUUUCC against ZMAT3, the seed-corrected z-score was determined as -0.582. Under UAUCUUGCUGGUGUGUGUG against MAX stands -0.878. Under UCUUAUGUAAUUGUUCCUC against KANSL1 stands 0.324; under UACUAGAGCAGUGUCUGAG against DNPH1, 0.502; under UUCGGAUAUAGAGGUAGGC against SNRNP200, -2.46. With UGAUCUUGAACUGCACCAC against SUMO3, the seed-corrected z-score was -0.708.

These data come from PubChem BioAssay AID1159506 (National Center for Advancing Translational Sciences (NCATS), 2015).
